Bioassay records (PubChem BioAssay)
A selection follows.
aSyn UTR act – Activators via SNCA 5'UTR binding, MLPCN. activity score, % (tested at 7.5 µM), hits read low. alpha-synuclein 5'UTR reporter, activators screen. actives 7.1% (n = 300,000); in the data active = activity score below about -60%
Active calls of the source: *.

SMILES | aSyn UTR act
CN(C)S(=O)(=O)N1CCC(Oc2ccc(C(=O)NC3Cc4ccccc4C3)cc2)CC1 | -65*
CCOc1ccc(-c2c(=O)n(OCc3nc4ccccc4[nH]3)c3ccccc3[n+]2[O-])cc1 | -112*
CN(C)C=NC(=O)c1cc(C(=O)c2ccc(C(C)(C)C)cc2)c[nH]1 | -87*
Cc1ccnc(NC(=O)CCC(=O)c2cccs2)c1 | 84
Cc1ccc(C)c(/C=N/Nc2ccccn2)c1 | -139*
CC(C)n1cc(CN2CCCC(C(=O)Nc3cccc(-c4cc5ccccc5[nH]4)c3)C2)cn1 (stereo unspecified) | 58
COCCCNC(=S)NC(=O)c1ccc(C)cc1 | -125*
O=C(NCCc1ccccc1)c1cnc2ccccn2c1=O | -73*
COc1cc2c(C)nc3c(cnn3-c3ccccc3)c2cc1OC | -240*
Cc1ccc(Cn2nc(C)c(NC(=O)c3cc(-c4ccc5c(c4)OCO5)on3)c2C)cc1 | 43
CCCC(=O)N1CCN(c2ccc(NC(=O)c3ccc([N+](=O)[O-])o3)cc2Cl)CC1 | -118*
COc1cccc(C2=NO[C@@H]3C(=O)N(c4ccc5c(c4)OCCO5)C(=O)[C@H]23)c1OC | -81*
CCOc1ccc(Nc2nc(N)c3ccccc3n2)cc1 | 102
COc1ccc(/C=N/Nc2cc(C)nc3ccc(Br)cc23)cc1 | 100
Oc1c(Br)cc(C=Nc2ccc3nc(-c4ccccc4)[nH]c3c2)c(O)c1Br | -124*
Cc1ccccc1N(CC(=O)NC1CCCC1)C(=O)c1csnn1 | -146*
CCOc1ccc2nc(NC(=O)C34CC5CC(CC(NC(C)=O)(C5)C3)C4)sc2c1 | -132*
CCc1nnc(NC(=O)c2ccc(S(=O)(=O)N(C)c3ccccc3)cc2)o1 | 56
Cc1ccc(S(=O)(=O)/N=C(/NC(=S)Nc2ccccc2)c2ccccc2)cc1 | -126*
CCOC(=O)Cn1c(S(=O)(=O)Cc2ccccc2Cl)nc(-c2ccccc2)c1-c1ccccc1 | 54
CSc1ccccc1NC(=O)c1ccc(Br)o1 | -78*
COc1cc(/C=C/c2nc(-c3ccccc3O)n[nH]2)cc(OC)c1OC | -117*
COc1cc(OC)cc(C(=O)O/N=C(\N)c2ccncc2)c1 | -68*
N#Cc1c(NC(=O)CSc2ncn[nH]2)sc2c1CCCC2 | 84
COc1ccc(C(=O)/C(C#N)=N/Nc2ccc([N+](=O)[O-])cc2)cc1 | 102
SMILES | aSyn UTR act
O=C(CN1C(=O)CCC1=O)c1ccc(-c2ccccc2)cc1 | -82*
CC(C)c1ccc(-c2cc(C(=O)N3N=C(C(F)F)CC3(O)C(F)F)c3ccccc3n2)cc1 (stereo unspecified) | -166*
CC(C)c1ccc(CNNC(=O)c2ccccc2)cc1 | -105*
Cc1nc2ccc(-c3nc4ccccc4o3)cc2[nH]1 | -73*
Cn1c(-c2ccc(C=O)s2)nc2ccccc21 | -123*
Cc1ccc(-c2cc(C(=O)N3CCCc4ccccc43)no2)cc1 | -150*
CC(Cc1cccs1)NC(=O)Nc1ccc([N+](=O)[O-])cc1 (stereo unspecified) | -75*
Cc1ccc(NC(=O)Nc2ccc3c(c2)nnn3C)cc1C | -66*
COc1cccc(-c2noc(C3CCCN(C(=O)CC(C)(C)C)C3)n2)c1 (stereo unspecified) | -127*
Fc1ccc(SCCc2ccccn2)cc1 | -97*
CC(/C=N/NC(=O)CN1CCN(Cc2ccc(Cl)cc2)CC1)=C\c1ccco1 | -87*
Cn1cc(C(=O)Nc2ccc(Cl)c(Cl)c2)cn1 | -85*
Cc1cccc(NC(=O)c2ccc(OC3CSC3)cc2)c1 | -177*
O=C(/C=C/c1ccc2ccccc2c1)c1ccoc1 | -123*
O=C(Nc1ccncc1)c1cc2ccccc2cc1O | -79*
Nc1nc(Nc2ccccc2F)nc(N2CCCC2)c1[N+](=O)[O-] | -131*
CCOc1cc(CNc2ccc3c(c2)OCCO3)cc(Br)c1OCC | 97
N=C(N)SCc1ccc(Cl)cc1Cl | -71*
COc1cccc(-c2nc3ccc([N+](=O)[O-])cc3o2)c1 | -120*
O=C(CCN1CCC(c2cccs2)=N1)c1cccs1 | -94*
COc1ccc(-c2cc(C(=O)N3CCOCC3)no2)cc1 | 73
CCOC(=O)N1CCC(Nc2ncnc3c2cnn3-c2ccc(Cl)cc2)CC1 | -133*
NC1=C(Br)C(=O)c2ccccc2C1=O | 65
CCOC(=O)C1C(=O)C=C(Nc2ccccc2F)CC1c1ccccc1 (stereo unspecified) | -114*
Nc1ccc(C(=O)OCC(=O)N2CCOCC2)cc1[N+](=O)[O-] | -71*
SMILES | aSyn UTR act
COc1cccc(/C=N/NC(=O)c2cccs2)c1 | -137*
Oc1c(C=NCc2ccccc2)sc2ccccc12 | -103*
COC(=O)Cn1c(C)nc2c(sc3nc(C)cc(C)c32)c1=O | -76*
Cc1ccc(NC(=O)Nc2nnc(-c3ccccc3)o2)cc1 | -75*
COc1ccc(/C=N\Nc2ccccn2)c(OC)c1 | -155*
CCCCC1CCC(c2nc(-c3cccnc3)no2)CC1 (stereo unspecified) | -92*
C/C(=N\Nc1nnc2c3ccccc3n(C)c2n1)c1ccc(C)o1 | -85*
NC(=O)CSc1nc2sc(-c3ccccc3)cc2c(=O)n1N | -64*
COc1c(O)cc2c(c1O)C(=O)CC(c1ccccc1)O2 (stereo unspecified) | -102*
CCc1ccc(NC(=S)NC(=O)CC(C)C)cc1 | -154*
Cc1conc1NC(c1cccs1)c1ccc2cccnc2c1O (stereo unspecified) | 66
Cc1ccc(N2CCN(C(=O)c3cc(C(=O)c4ccccc4C)c[nH]3)CC2)c(C)c1 | 58
CCOc1ccc(C(=O)Cc2cc(OC)c(OC)cc2[N+](=O)[O-])cc1 | -80*
CCC(=O)Nc1nc2ccccc2n1Cc1ccccc1Cl | 72
CC(=O)Nc1sc(N/N=C\c2ccccc2Cl)nc1-c1cccs1 | -141*
CSc1ccccc1OCc1cc(C(=O)N(C)Cc2ccc3nsnc3c2)no1 | -160*
O=C(Nc1ccc(NC(=O)c2cccs2)cc1)c1ccco1 | -232*
CC1CCc2nc(NC(=O)C3COc4ccccc4O3)sc2C1 (stereo unspecified) | 63
CCCCCn1nc(C)c(/C=N/NC(=O)c2ccoc2C)c1C | -171*
Cc1nc2sc(-c3ccccc3)cc2c(=O)n1N | 75
COC(=O)CCCNC(=O)CCc1nnc(-c2ccc(-c3ccccc3)cc2)o1 | 77
Cc1ccccc1NC(=O)C(=O)c1cn(C)c2ccccc12 | -133*
CN(CCOC(=O)CN1C(=O)c2ccccc2C1=O)C1=NS(=O)(=O)c2ccccc21 | -89*
CC(=O)N1N=C(c2ccc(C)cc2)OC1c1ccc(C)cc1 (stereo unspecified) | -129*
CCC1S/C(=N/C(=O)NC2CCCCC2)NC1=O (stereo unspecified) | -86*
SMILES | aSyn UTR act
Cc1ccc(-c2nc(-c3nccc4ccccc34)oc2-c2ccccc2)cc1 | -137*
Cc1ccnc(N/C=C/C(=O)c2ccc(Br)cc2)c1 | -62*
CSCC(=O)Nc1nc(-c2ccc3c(c2)OCCO3)cs1 | -117*
O=C(Nc1ccc2c(c1)oc1ccccc12)c1ccc2c(c1)OCO2 | -233*
CC1=NN(c2ccc(C)c(C)c2)C(=O)/C1=C\C=C\c1ccc([N+](=O)[O-])o1 | 78
C1CCC(c2nn3c(-c4n[nH]c5c4CCC5)nnc3s2)CC1 | 56
COc1ccccc1-c1nc(-c2ccc(Br)cc2)no1 | -305*
Cc1ccc(C)c(OCC(=O)O/N=C(\N)c2ccccn2)c1 | -131*
CC(C)(C)C1CCC(OC(=O)CN2CCOCC2)CC1 (stereo unspecified) | -108*
Cc1ccc(NC(=O)c2cc3ccccc3oc2=N)cc1 | 82
O=C(NCC(O)c1ccccc1)c1ccc(Cl)c(S(=O)(=O)N2CCCC2)c1 (stereo unspecified) | -96*
CC1=C(C(=O)Nc2ccccn2)C(c2ccc(Cl)cc2)NC(=S)N1 (stereo unspecified) | -122*
CSc1ccccc1OCc1cc(C(=O)NCc2cccc(C)n2)no1 | -112*
C/C(=N\Nc1cccc(C(=O)O)c1)c1cc2ccccc2o1 | -66*
